The text below walks through data of PubChem BioAssay (NCI).

About 83,000 compounds went through this panel and 20% of them were active in at least one assay; those are over-represented in the sample as a whole.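 Results are percent growth after 48 hours of single-concentration exposure. 100 means growth as in untreated cells, lower positive values show inhibition; negative values down to -100 show cell death.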 Values without a mark were called inactive. Calls of active or inactive are those of the source.

The assay deals with CAKI-1 renal. Put plainly: NCI-60 one-dose screen, 48 h (100 = growth as untreated, 0 = no growth, -100 = all killed). The conditions noted are these: 10 µM unless noted. Here is the method:
Growth inhibition of the CAKI-1 human tumor cell line is measured as a screen for anti-cancer activity. Cells are grown in 96 well plates and exposed to the test compound for 48 hours. Compounds are tested at a single concentration, which is 10^-5 M for most compounds. The reported endpoint is percent growth (GI% or GIPRCNT), where numbers from 0 - 100% represent growth inhibition, and numbers from -100% - 0 represent cell death. For example, a value of 40 represents 60% growth inhibition. A value of 0 means no net growth occurred over the course of the experiment. A value of -40 indicates 40% of cells at the beginning of the experiment died by the end of the experiment. A value of -100 means all cells are dead at the end of the experiment.
NCI-60 Human Tumor Cell Lines Screen was performed using the standard one-dose NCI protocol, which is described in more detail at https://dtp.cancer.gov/discovery_development/nci-60/default.htm.
Compounds with GIPRCNT values below 10 were considered active. Activity score was based on GIPRCNT using the following formula: […]
Score is 0 for GIPRCNT values of 100 or above, 50 for GIPRCNT values of 0, and 100 for GIPRCNT values of -100.
With `O=C(Nc1ccc(C(=O)/C=C/c2ccc(N3CCOCC3)cc2)cc1)Nc1ccc([N+](=O)[O-])cc1`, the growth was 82.6%.
For `CCCc1cc2cc(-n3nc(C)c4c3CC(C)(C)CC4=O)cc(NC3CCSCC3)c2c(=O)[nH]1`, the growth is 68.8%.
To `CC1=CCc2ccccc21` belongs 87.7%; to `CCCn1ccnc1C(O)c1ccc(OCc2ccccc2)c(OC)c1` (stereo not given), 74.8%; to `CC(=O)OC[C@]12CC[C@@H](C(=O)CBr)[C@@H]1[C@H]1CC[C@@H]3[C@@]4(C)CCCNC(C)(C)[C@@H]4CC[C@@]3(C)[C@]1(C)CC2`, -96.1% [100 µM] (active).
As to `COc1cc(-c2nc(SCCC(C)C)nc(Nc3ccc(S(N)(=O)=O)cc3)c2C#N)cc(OC)c1OC`, the growth is 17.1%.
For `Nc1nnc(CSc2nnc3n(Cc4ccccc4)c(=O)c4c5c(sc4n23)CCCC5)s1` the value was 10%.
For `C[C@H]1[C@H](C)CC[C@]2(C(=O)O)CC[C@]3(C)C(=CC[C@@H]4[C@@]5(C)C/C(=C/c6ccco6)C(=O)C(C)(C)[C@@H]5CC[C@]43C)[C@H]12`, the growth was -74.6% [100 µM] (active).
For `C[C@]12CCc3nc(Nc4ccccc4)sc3C1=CC[C@@H]1[C@@H]2CC[C@]2(C)/C(=N/NC(N)=S)CC[C@@H]12` the value was 49.6%; for `CCCC(NC(=O)OCc1ccccc1)C(=O)O` (stereo not given), 82.9%; for `CC(C)=CC/C=C(/C)[C@H]1CC[C@]2(C)[C@@H]1CC[C@@H]1[C@@]3(C)CCCNC(C)(C)[C@@H]3CC[C@]12C`, -79.9% [100 µM] (active).
To `C=C(C)C1CCC2(C(=O)O)CCC3(C)C(CCC4C5(C)CCC(OC(=O)NCc6ccccc6)C(C)(C)C5CCC43C)C12` (stereo not given) belongs 16.1%; to `N#CC1C(=O)NC(c2ccccc2[N+](=O)[O-])c2sc3c(F)cccc3c21` (stereo not given), 5.27% (active).
`COc1cc(Cl)cc(-c2nn(C(=O)NS(=O)(=O)c3ccccc3)cc2-c2ccncc2)c1`: the growth was 80.9%.
To `NS(=O)(=O)c1ccc(CCN2C(=O)/C(=C\c3ccccc3)C=C2c2ccc(Cl)cc2)cc1` belongs 65.1%.
For `Cc1ccc(Oc2c(/C=N/NC(=O)Cn3c(=O)sc4ccccc43)c(C)nn2-c2ccccc2)cc1` the value was 28.8%.
Consider `COc1cc2c(c(OC)c1)C1c3cc(OC)ccc3NC(=O)N1CC2` (stereo not given), for which the growth was 77.8%.
To `CCN(CCNc1ccc(C)c2sc3cc(Cl)ccc3c(=O)c12)CC(C)O` (stereo not given) belongs 43.7%; to `O=[N+]([O-])c1cccc(/C=C/c2ccc3ccccc3n2)c1`, 78.3%; to `CC[C@]1(O)CC2CN(CCc3c([nH]c4ccccc34)[C@@](C(=O)OC)(c3cc4c(cc3OC)N(C=O)[C@H]3[C@@](O)(C(=O)OC)[C@H](OC(C)=O)[C@]5(CC)C=CCN6CC[C@]43[C@@H]65)C2)C1` (stereo not given in full), 48.9%.
For the compound `CCCCCCNC(=O)Nc1ncnc2c1ncn2-c1ccccc1`, the growth was 85.8%.
Take `O=[N+]([O-])c1cc([N+](=O)[O-])c(NN=C(c2ccc(O)cc2)c2ccc(O)cc2)cc1Cl`: the growth was 42.3%.
For `COC(=O)[C@H](CC(C)C)NC(=O)NC(=O)NC(=O)CI`, the growth was -69.2% (active).
For `COc1ccc2nc3c(cc2c1)C(=O)CC(c1ccccc1)C3` (stereo not given) the value was 31.3%.
Regarding `CC1Cc2c(Cl)ncnc2N(C)c2ccccc21` (stereo not given), the growth is 19.3%.
For `COc1cc2c(O)n(CCCN3CCOCC3)c3c4cnc5cccc(c(=O)c3c2cc1OC)c54` the value was 30%; for `CCOc1ccc2sc(NS(=O)(=O)c3ccc(N)cc3)nc2c1`, 89.4%; for `O=c1[nH]c2cc(Cl)c(Cl)cc2n2cc3ncccc3c12`, 59.9%.
With `COc1cc(NCc2ccccc2O)c2ncccc2c1`, the growth is 8.76% (active).
As for `Nc1nc(Nc2ccccc2)c2ncn(Cc3cc4c(cc3Br)OCO4)c2n1`, the growth was 18.2%.
Take `Cc1cccc(C[C@H](NC(=O)Nc2ccc(Cl)cc2F)C(=O)N[C@@H]2C(=O)N3C[C@H](OC(=O)CCN(C)C)C[C@H]3C(=O)N3CCCC[C@H]3C(=O)N[C@@H](C)C(=O)N3C[C@H](C)C[C@H]3C(=O)O[C@H]2C)c1`: the growth was 15.5%.
To `Cc1cc(N2CCCCCC2)nc(N2CCN(CC(=O)Nc3ccc4c(ccn4Cc4ccccc4)c3)CC2)n1` belongs 33.3%.
For the compound `COc1cc(NCc2cn(-c3ccc(C(=O)O)cc3)nc2-c2ccc(C(=O)O)cc2)cc(OC)c1OC`, the growth is 87.9%.
As for `OC(c1ccc(Cl)cc1)(c1ccc(Cl)cc1)C(O)(c1ccc(Cl)cc1)c1ccc(Cl)cc1`, the growth is 46.8%.
Take `CCCCCN(CCCCC)CCCCCCCCN1CCCc2ccccc21`: the growth was 54.8%.
For `CN(C)c1ccc(-c2ccc(-c3ccc(C(=N)N)cc3)s2)cc1` the value was 96.6%.
For the compound `Cc1ccc(-c2cc(-c3ccc(C)cc3)nc(N3CCN(CCNc4ccnc5cc(Cl)ccc45)CC3)n2)cc1`, the growth was 32.7%.
For the compound `COc1cc2c(=O)[nH]c3cc([N+](=O)[O-])ccc3c2cc1[N+](=O)[O-]`, the growth was 45.7%.
In the case of `COc1ccc(C(=O)c2nccc3cc(OC)c(OC)cc23)cc1OC`, the growth was 75.8%.
To `Cc1nn(-c2ccccc2)c(N2CCOCC2)c1-c1nc2ccc([N+](=O)[O-])cc2[nH]1` belongs 80%.
